This note sets out measurements from PubChem BioAssay (NCATS).

A short description of experiment [1]: qHTS profiling of the MIPE4 collection as inhibitors of Plasmodium falciparum (3D7) proliferation (AID 743344; call rule not given here;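 further: scaled between DMSO vehicle wells and 0.29 µM artemisinin as full inhibition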). Particulars: P. falciparum 3D7 in erythrocytes, SYBR Green DNA fluorescence, 72 h; at 28.5 µM unless noted. The essentials: (§1)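 Erythrocytes infected with P. falciparum (0.3% parasitemia, 2.5% hematocrit) incubated with compounds 72 h at 37 C, 5% CO2. Lysis with saponin/Triton buffer containing SYBR Green I, overnight at room temperature in the dark; DNA fluorescence (485/535 nm) normalised to 0.29 uM artemisinin and DMSO.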
On the technique in general: Quantitative high-throughput screening tests each substance at several concentrations.

Experiment [2] is described as follows: qHTS profiling of the MIPE4 collection as inhibitors of Plasmodium falciparum (DD2) proliferation (AID 743345; call rule not given here). The note with it: P. falciparum Dd2 in erythrocytes, SYBR Green DNA, 72 h; at 28.5 µM unless noted. A digest of the protocol: as §1
Experiment [3] can be described thus: qHTS profiling of the MIPE4 collection as inhibitors of Plasmodium falciparum (DD2) proliferation (Rep 2) (AID 743346; call rule not given here). Particulars: P. falciparum Dd2 in erythrocytes, SYBR Green DNA, 72 h; at 28.5 µM unless noted. A digest of the protocol:
as §1

Experiment [4] in a line: qHTS for Inhibitors of the Functional Ribonucleoprotein Complex (vRNP) of Lassa (LASV) Arenavirus: LASV Primary Screen - GLuc reporter signal (AID 1347082; calls by dose curve; tested in HEK293 reporter line; further: on the % scale 0 is the no-effect control and ±100 the full control effect; nearly all actives have a fitted effect of over 60% in size). The note with it: LASV minigenome vRNP, Gaussia luciferase reporter; series mostly up to 57.5 µM.
A short description of experiment [5]: qHTS for Inhibitors of the Functional Ribonucleoprotein Complex (vRNP) of Lassa (LASV) Arenavirus: Viability assay - alamar blue signal for LASV Primary Screen (AID 1347083; calls by dose curve; tested in HEK293 reporter line; further: on the % scale 0 is the no-effect control and ±100 the full control effect; nearly all actives have a fitted effect of over 80% in size). The note with it: cell viability, alamar blue fluorescence (LASV minigenome counter-screen); series mostly up to 57.5 µM.
Experiment [6] in a line: qHTS for Inhibitors of the Functional Ribonucleoprotein Complex (vRNP) of Lymphocytic Choriomeningitis Arenaviruses (LCMV): Viability assay - alamar blue signal for LCMV Primary Screen (AID 1347085; calls by dose curve; tested in HEK293 reporter line; further: on the % scale 0 is the no-effect control and ±100 the full control effect; nearly all actives have a fitted effect of over 80% in size). The note with it: alamar blue viability counter-screen, LCMV vRNP screen cells; series mostly up to 57.5 µM.
For experiment [7], the target named is Nucleoprotein (Lymphocytic choriomeningitis virus (strain Armstrong)) (UniProt P09992). As to the kind of experiment: qHTS for Inhibitors of the Functional Ribonucleoprotein Complex (vRNP) of Lymphocytic Choriomeningitis Arenaviruses (LCMV): LCMV Primary Screen - GLuc reporter signal (AID 1347086). Further: on the % scale 0 is the no-effect control and ±100 the full control effect; nearly all actives have a fitted effect of over 70% in size. The note with it: LCMV minigenome vRNP cell assay, Gaussia luciferase reporter; series mostly up to 57.5 µM.
Nucleoprotein (Lymphocytic choriomeningitis virus (strain Armstrong)), sequence (P09992 whole entry, looked up): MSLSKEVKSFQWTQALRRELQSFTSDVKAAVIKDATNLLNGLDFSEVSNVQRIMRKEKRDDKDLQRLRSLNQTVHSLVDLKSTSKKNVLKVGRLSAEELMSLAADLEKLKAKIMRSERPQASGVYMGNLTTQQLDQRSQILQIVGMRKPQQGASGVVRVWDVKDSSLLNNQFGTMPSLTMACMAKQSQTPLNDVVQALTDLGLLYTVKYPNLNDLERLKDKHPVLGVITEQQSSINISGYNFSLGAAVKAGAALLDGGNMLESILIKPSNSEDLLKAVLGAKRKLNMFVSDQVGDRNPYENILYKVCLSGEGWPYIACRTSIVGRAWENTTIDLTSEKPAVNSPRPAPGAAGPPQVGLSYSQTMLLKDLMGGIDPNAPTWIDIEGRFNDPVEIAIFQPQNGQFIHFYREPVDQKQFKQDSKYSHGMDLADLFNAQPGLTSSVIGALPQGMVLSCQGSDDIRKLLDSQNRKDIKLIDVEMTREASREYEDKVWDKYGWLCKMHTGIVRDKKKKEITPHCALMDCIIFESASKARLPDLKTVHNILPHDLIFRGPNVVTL

Experiment [8] is described as follows: Primary qHTS for inhibitors of SARS-S pseudo-typed particle cell entry (AID 1479145). Further: nearly all actives have a fitted effect of over 45% in size. On activity change, negative = inhibition: on the % scale 0 is the no-effect control and ±100 the full control effect. Particulars: SARS-S pseudotyped particle cell entry, luciferase reporter; series mostly up to 57.1 µM.
A short description of experiment [9]: Primary qHTS for Huh7 cytotoxicity: counterscreen for inhibitors of MERS-S pseudotyped particle cell entry (AID 1479147). Particulars: cell viability read-out; series mostly up to 57.1 µM.
Experiment [10] can be described thus: Primary qHTS for inhibitors of MERS-S pseudo-typed particle cell entry (AID 1479149). Further: nearly all actives have a fitted effect of over 60% in size. Further: potency means the concentration at half of the fitted maximal effect. On activity change, negative = inhibition: on the % scale 0 is the no-effect control and ±100 the full control effect. Particulars: MERS-S pseudotyped particle entry, luciferase; series mostly up to 57.1 µM.
A short description of experiment [11]: Primary qHTS for Vero E6 cytotoxicity: counterscreen for inhibitors of SARS-S pseudo-typed particle cell entry (AID 1479150). Particulars: cell viability; series mostly up to 57.1 µM.
Experiment [12] can be described thus: Cytotoxicity counterscreen for inhibitors of SARS-CoV-2 cell entry (AID 1645845). Further: nearly all actives have a fitted effect of over 50% in size. Particulars: cell viability (SARS-CoV-2 entry assay cells); series mostly up to 57.1 µM. The essentials:
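Expi293F/hACE2 cells seeded overnight; cpd pin-transferred in DMSO, 1 h preincubation, + media, 48 h 37 C 5% CO2; ATPLite 1step luminescence; normalized to cells and no cells.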

Experiment [13] in a line: Primary qHTS to identify inhibitors of SARS-CoV-2 cell entry (AID 1645846). Further: nearly all actives have a fitted effect of over 45% in size. The note with it: SARS-CoV-2 pseudovirus cell entry assay, luminescence; activity change, negative = inhibition: at 57.1 µM (top of the series) unless noted; series mostly up to 57.1 µM. The essentials: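 HEK293 cells stably expressing human ACE2, pre-treated 1 h with compound, then infected with MLV particles pseudotyped with Wuhan-Hu-1 spike (C-terminal 19-aa truncation). Luciferase luminescence after 48 h at 37 °C, normalised to spike PP and bald PP.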

Experiment [14] in a line: VSVG counterscreen qHTS to identify inhibitors of SARS-CoV-2 cell entry (AID 1645847). Further: potency means the concentration at half of the fitted maximal effect; nearly all actives have a fitted effect of over 65% in size. Particulars: VSV-G pseudotyped particle entry, luciferase; series mostly up to 57.2 µM. A digest of the protocol:
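HEK293-ACE2 cells (Expi293F, human ACE2) pretreated 1 h with compound, then infected with MLV-based VSV-G pseudotyped particles for 48 h at 37 C; luciferase luminescence normalized to VSV-G PP and bald PP wells.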
A general note: Counterscreens check selectivity or assay interference.

The target of experiment [15] is Alpha-galactosidase (Coffea arabica) (UniProt Q42656). The experiment can be described thus: Counterscreen for Glucocerebrosidase Inhibitors: qHTS Assay for Coffee Bean alpha-Galactosidase at pH 4.5 (AID 957; active means well fitted curve in the direction sought with a large enough effect; an effect the other way counts as inactive or inconclusive;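 further: plate controls were enzyme alone for no effect and no enzyme for full effect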). The note with it: purified coffee bean alpha-galactosidase, fluorogenic substrate; series mostly up to 76.9 µM. A digest of the protocol: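 AC50 values derive from Hill-equation modeling of concentration-response data, normalized to no-enzyme and full-activity controls. The pH 4.5 citrate assay used 2 nM coffee bean enzyme and 80 uM fluorogenic substrate for 20 min.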
Alpha-galactosidase (Coffea arabica), sequence (Q42656 whole entry, looked up): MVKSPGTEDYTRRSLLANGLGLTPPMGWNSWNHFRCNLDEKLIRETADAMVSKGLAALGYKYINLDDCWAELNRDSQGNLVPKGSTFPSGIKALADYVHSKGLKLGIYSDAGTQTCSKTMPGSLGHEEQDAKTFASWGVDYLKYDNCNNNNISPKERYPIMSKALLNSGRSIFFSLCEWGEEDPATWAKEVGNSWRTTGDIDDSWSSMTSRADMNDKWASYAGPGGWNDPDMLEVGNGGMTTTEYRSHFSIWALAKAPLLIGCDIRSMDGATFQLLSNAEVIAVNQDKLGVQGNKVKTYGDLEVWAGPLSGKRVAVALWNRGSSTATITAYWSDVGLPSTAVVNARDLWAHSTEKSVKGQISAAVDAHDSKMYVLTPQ

The target is the same in experiment [16]. The experiment can be described thus: Counterscreen for Glucocerebrosidase Inhibitors: qHTS Assay for Coffee Bean alpha-Galactosidase at pH 5.9 (AID 998; active means well fitted curve in the direction sought with a large enough effect; an effect the other way counts as inactive or inconclusive;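 further: plate controls were uninhibited enzyme for no effect and no-enzyme basal signal for full effect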). Particulars: coffee bean alpha-galactosidase enzyme assay; series mostly up to 76.9 µM. A digest of the protocol: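 Green coffee bean enzyme (2 nM final) was incubated with compounds (0.7 nM–77 uM) and 4-methylumbelliferyl alpha-D-galactopyranoside (80 uM) in citrate buffer pH 5.9, 20 min at room temperature. High-pH stop; fluorescence 365/440 nm; AC50 from Hill fits.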

Experiment [17] is described as follows: Inducers of the Endoplasmic Reticulum Stress Response (ERSR) in human glioma: Validation (AID 504836; active means well fitted curve in the direction sought with a large enough effect; an effect the other way counts as inactive or inconclusive; further: 0% is about no effect). Particulars: human glioma cells, ER stress response reporter; series mostly up to 38.3 µM. A digest of the protocol:
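Stably transfected U87-MG human glioma cells carrying a GRP78-based luminescent sensor were seeded at 1000 cells/well, pin-dosed with compounds and incubated 16 h. Luciferase reagent was then added, and end-point luminescence was read after 10 min at room temperature.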

For experiment [18], the target named is Endonuclease 4 (Escherichia coli (strain K12)) (UniProt P0A6C1). As to the kind of experiment: Counterscreen for APE1 Inhibitors: qHTS Validation Assay for Inhibitors of Endonuclease IV (AID 1708; active means well fitted curve in the direction sought with a large enough effect; an effect the other way counts as inactive or inconclusive; further: on the % scale 0 is the no-effect control and ±100 the full control effect). The note with it: E. coli endonuclease IV, DNA cleavage fluorescence; series mostly up to 57.1 µM. The essentials:
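2 nM enzyme was preincubated with compounds for 15 min at room temperature in 50 mM Tris-HCl pH 7.5, 50 mM NaCl, 2 mM MgCl2, 1 mM DTT, 0.01% Tween-20. 50 nM THF-abasic TAMRA/BHQ-2 duplex substrate started the reaction.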

Experiment [19] can be described thus: Validation screen for inhibitors of Lassa infection (AID 463096). Further: on the % scale 0 is the no-effect control and ±100 the full control effect. The note with it: Lassa virus infection, cell-based; series mostly up to 46.1 µM.
Experiment [20] deals with Nuclear receptor subfamily 1 group I member 3 (Homo sapiens) (UniProt Q14994). The experiment can be described thus: Primary qHTS for antagonist of constitutive androstane receptor (CAR) against the NCATS DSHEA and TCM libraries (AID 1794836; active means well fitted curve in the direction sought with a large enough effect; an effect the other way counts as inactive or inconclusive). Particulars: CAR reporter cell assay, antagonist mode, luciferase; series mostly up to 40 µM. A digest of the protocol:
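HepG2 cells stably carrying hCAR and a CYP2B6 luciferase reporter (2,500 cells/well) attached for 5 h, then received compounds with 48 uM CITCO for 24 h at 37C. ONE-Glo luminescence read antagonism; CellTiter-Fluor (405/540 nm) gave viability.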

Where “and” joins values, the source holds several entries; their conditions need not be identical. Equal values may be shown once. Inconclusive results are not listed. Calls of active or inactive are those of the source. Unless noted, the call rests on the fitted dose curve.

Nuclear receptor subfamily 1 group I member 3 (Homo sapiens), sequence (Q14994 whole entry, looked up): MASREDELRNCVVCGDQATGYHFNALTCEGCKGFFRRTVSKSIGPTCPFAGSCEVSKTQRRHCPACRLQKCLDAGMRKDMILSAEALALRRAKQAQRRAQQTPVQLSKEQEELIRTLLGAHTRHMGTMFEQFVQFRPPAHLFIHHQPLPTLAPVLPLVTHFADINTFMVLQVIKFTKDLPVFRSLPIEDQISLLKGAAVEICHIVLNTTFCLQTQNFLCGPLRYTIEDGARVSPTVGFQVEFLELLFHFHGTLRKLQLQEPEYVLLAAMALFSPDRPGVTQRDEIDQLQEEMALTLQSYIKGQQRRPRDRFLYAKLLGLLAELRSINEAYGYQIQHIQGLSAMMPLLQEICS

Compound `Cc1cn([C@@H]2C[C@@H](O)[C@H](CO)O2)c(=O)[nH]c1=O` returned a parasite growth, % of DMSO control in experiment [1] of 93.3%. Also, the parasite growth remaining, % of DMSO control (lower = more inhibition) in experiment [2] turned out to be 92.6%. Further, the parasite growth, % of control (lower = inhibition) in experiment [3] was 94.9%. The Potency entry in experiment [4], in experiment [5], in [6], in experiment [7], in [8] and in experiment [10] was “inactive” throughout. In [12], the Potency entry was “inactive”. Also, the outcome in experiment [9] and in experiment [11] was inactive. Further, the activity change, negative = inhibition in experiment [13] was -18% and -32.2%.

On to `CC(C)[N+]1(C)[C@@H]2CC[C@H]1CC(OC(=O)C(CO)c1ccccc1)C2` (some centres undefined), for which the Potency entry in experiment [4], in experiment [5], in experiment [6], in [7], in experiment [8] and in experiment [10] was “inactive” each time. Further, in experiment [12], the Potency result is “inactive”. The outcome in experiment [9] and in [11] was inactive. Also, the activity change, negative = inhibition in experiment [13] was 2.78%.

Regarding `COc1cc(C)c(C=CC(C)=CC=CC(C)=CC(=O)O)c(C)c1C`, the Potency result in [4], in experiment [5], in experiment [6], in experiment [7], in experiment [8] and in [10] was “inactive” in each case. In addition, the Potency result in experiment [12] and in [13] was “inactive” each time. The result in [9] and in experiment [11] was inactive.

Consider `CC(C)(CO)[C@@H](O)C(=O)NCCC(=O)O`, for which the Potency entry in experiment [4], in experiment [5], in [6], in experiment [7], in experiment [10] and in experiment [12] was “inactive” in each case. The result in experiment [9] and in experiment [11] was inactive.

For the compound `COc1cc2c(cc1Cc1cccc(Cl)c1F)c(=O)c(C(=O)O)cn2[C@H](CO)C(C)C`, the Potency entry in experiment [4], in experiment [5], in experiment [6], in experiment [7], in experiment [8] and in [12] was “inactive” throughout. Further, the result in experiment [9] and in experiment [11] was inactive. For the same compound, the Potency was 12.6 µM (active) in experiment [10] and 0.0171 µM (active) in experiment [14]. The activity change, negative = inhibition in experiment [13] was -96.1% and -86.8%.

In the case of `CCCC1O[C@@H]2C[C@H]3[C@@H]4CCC5=CC(=O)C=C[C@]5(C)[C@H]4[C@@H](O)C[C@]3(C)[C@]2(C(=O)CO)O1` (some centres undefined), the compound was called inactive in experiment [15], in experiment [16], in experiment [17], in experiment [9] and in experiment [11]. Further, the Potency entry in experiment [4], in [5], in experiment [6], in experiment [7], in experiment [8] and in [10] was “inactive” throughout. In experiment [12], the Potency entry was “inactive”. Further, in experiment [13], the activity change, negative = inhibition is -23.4%.

As to `NCCCC(=O)O`, the outcome in [15] and in experiment [16] was inactive. Moreover, the Potency entry in [4], in [5], in experiment [6], in experiment [7] and in experiment [8] was “inactive” throughout.

As for `CN[C@H](CC(C)C)C(=O)N[C@H]1C(=O)N[C@@H](CC(N)=O)C(=O)N[C@H]2C(=O)N[C@H]3C(=O)N[C@H](C(=O)N[C@H](C(=O)O)c4cc(O)cc(O)c4-c4cc3ccc4O)[C@H](O)c3ccc(c(Cl)c3)Oc3cc2cc(c3O[C@@H]2O[C@H](CO)[C@@H](O)[C@H](O)[C@H]2O[C@H]2C[C@](C)(N)[C@H](O)[C@H](C)O2)Oc2ccc(cc2Cl)[C@H]1O`, the outcome in experiment [18] and in experiment [11] was inactive. For the same compound, the Potency result in experiment [19], in [4], in experiment [5], in experiment [6], in experiment [7] and in experiment [8] was “inactive” throughout. Besides, the Potency entry in experiment [10] and in experiment [12] was “inactive” throughout. Further, the outcome in experiment [9] is “inactive [at 26.4 µM]”. In experiment [13], the activity change, negative = inhibition is -14.9% [at 27.1 µM] and -31.1% [at 27.1 µM].

Take `CCCCCCCC(=O)O`: the Potency entry in experiment [4], in experiment [5], in experiment [6], in experiment [7], in experiment [8] and in experiment [10] was “inactive” in each case. The Potency result in experiment [12] and in experiment [20] was “inactive” throughout. Also, the outcome in [9] and in experiment [11] was inactive.

Consider `NC[C@H]1O[C@H](O[C@H]2[C@@H](O)[C@@H](O[C@H]3O[C@H](CO)[C@@H](O)[C@H](N)[C@@H]3O)[C@H](N)C[C@@H]2N)[C@H](N)C[C@H]1O`, for which the Potency entry in experiment [4], in experiment [5], in experiment [6] and in [7] was “inactive” throughout. Besides, the activity change, negative = inhibition in experiment [8] was -1.32% [at 11.4 µM] (inactive); in experiment [13], -15.5% [at 11.3 µM]. The outcome in experiment [9], in experiment [10] and in experiment [11] was “inactive [at 11.4 µM]” in each case.

On to `NC(=O)c1cc[n+](CC2=C(C(=O)O)N3C(=O)[C@@H](NC(=O)[C@@H](c4ccccc4)S(=O)(=O)[O-])[C@H]3SC2)cc1`, for which the Potency entry in experiment [19], in experiment [4], in experiment [5], in experiment [6], in experiment [7] and in experiment [8] was “inactive” in each case. For the same compound, the Potency result in experiment [10] and in [12] was “inactive” each time. Besides, the compound was classed as inactive in experiment [17], in [9] and in experiment [11].
